Shown are actives, neighbours in structure and some others; about 21% of the full set was active somewhere.
Pf growth 96h – P. falciparum growth inhibition at 96 hours | P. falciparum luciferase reporter growth, 96 h | Potency, µM (highest dose often 28.7 µM), actives largely listed as inhibitors | actives 6.9% (n = 320,000) | AID 504834
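Infected RBCs, 2% Hct / 0.05% parasitemia final; luciferase-reporter P. falciparum; cpd 96 h, 37 C, 5% CO2; luciferase detection reagent; luminescence.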
Sm TGR block – blocks Schistosoma mansoni thioredoxin glutathione reductase. Q962Y6. purified TGR, DTNB reduction, TNB absorbance 405 nm. Potency, µM (titrated, usually from 114 µM), hits mostly inhibitors. actives 3% (n = 360,000). AID 485364; also: nearly all actives have a fitted effect of over 60% in size
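TGR 20 nM + NADPH 100 uM (dispensed conc.), cpd preinc 15 min RT; start with NADPH (500 uM addition) then DTNB (15 mM addition). Kinetic TNB absorbance, 405 nm filter. Four-parameter Hill fit across titration.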
NS1 function inh – influenza NS1 inhibition; Potency, µM (top dose mostly 46.1 µM); actives 0.4% (n = 270,000); AID 2326; calls by dose curve; also: actives are rising curves; nearly all actives have a fitted effect of over 50% in size
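Growth recovery, yeast-based: influenza A NS1 expressed in S. cerevisiae causes slow growth, and suppressors are detected by OD600. The parent strain without NS1 is used as positive control.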
CHX counter – counter-screen for Shiga toxin inhibitors: cycloheximide protein synthesis inhibition | cell reporter, cycloheximide protein synthesis inhibition counterscreen | max response, % | actives 12% (n = 300,000) | AID 2314; in the data active = max response mostly above about 13%, no sharp cut-off; inactive = mostly below about 14%; also: read at 38.3 µM for the half of the compounds with a filed dose
Pf growth 48h – P. falciparum growth inhibition at 48 hours (one generation); P. falciparum luciferase growth in erythrocytes, 48 h; Potency, µM (titrated, usually from 28.7 µM), hits mostly inhibitors; actives 5.9% (n = 310,000)
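Luminescence readout; reporter = integrated firefly luciferase in P. falciparum. RBC culture at 2% hematocrit, 0.1% parasitemia final, 37 C/5% CO2; decreased signal taken as growth inhibition.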
Shiga toxin inh – inhibitors of Shiga toxin in Vero cells. Vero cells, Shiga toxin protein synthesis inhibition reporter. inhibition, % at 38.7 µM. actives 9.2% (n = 290,000). AID 2315; in the data active = inhibition mostly above about 28%, no sharp cut-off; inactive = mostly below about 43%
Each line names hits and unclear results; the compound was inactive in the other large screens; ! = a repeat was not active. Unless noted, calls follow the shape of the dose curve; as a rule, active = well fitted curve in the direction sought with a large enough effect; inconclusive = small, poorly fitted or top-dose-only effect, or another doubt; inactive = no such curve, though single readings can be large; an effect the other way counts as inactive or inconclusive.

CCCN(c1ccc(C(=O)OC)cc1)S(=O)(=O)c1ccccc1	none (no result: NS1 function inh)
O=C(N/N=C/c1ccncc1)c1cccs1	Pf growth 96h inconclusive, CHX counter 52, Shiga toxin inh 91 (no result: Pf growth 48h)
CCn1c(=O)c2cc(C(=O)N(C)c3ccccc3F)sc2c2ccccc21	Pf growth 96h inconclusive, Pf growth 48h inconclusive
O=C1NC(=Nc2ccc(O)cc2)S/C1=C/c1ccco1	Pf growth 96h inconclusive, Sm TGR block 25µM, CHX counter 17 (no result: NS1 function inh)
COc1ccccc1Oc1ccc2c(c1)C(=O)N(c1cccc3ncccc13)C2=O	CHX counter 41.4, Shiga toxin inh 65.8
O=C(O)c1ccccc1NC(=O)N1CCOCC1	none (no result: NS1 function inh)
Cc1ccc(NCCC(=O)c2cccs2)cc1Cl	Sm TGR block 4µM, CHX counter 29, Shiga toxin inh 53
COC(=O)c1ccc2nc(NC(=O)COC(=O)CSc3nc(C)cc(C)n3)sc2c1	CHX counter 31, Shiga toxin inh 65
Cc1ccc(C(=O)Nc2ccncc2)c(C)c1	Pf growth 96h inconclusive, CHX counter 8.9
CCc1ccc2[nH]c(=O)c(CN(Cc3ccc(OC)cc3)Cc3nnnn3CCOC)cc2c1	Pf growth 96h inconclusive, Pf growth 48h 1.9µM
Cc1ccc(NC(=S)NCc2ccc3c(c2)OCO3)cc1C	none
CC1CCN(C(=O)c2[nH]cnc2C(=O)N[C@@H](Cc2ccccc2)C(=O)OC(C)(C)C)CC1	none
CN(C)c1ccc(/C=N\Nc2nc(-c3ccccc3)cc(=O)[nH]2)cc1	Pf growth 96h 2.33µM, Pf growth 48h 2.33µM
COC(=O)c1cc(NC(=O)CN2C(=O)C(=O)N(C3CCCC3)C2=O)cc(C(=O)OC)c1	none (no result: NS1 function inh, CHX counter, Shiga toxin inh)
CC(=O)Oc1ccccc1/C=C1\CCOC1=O	none (no result: Pf growth 48h)
CS(=O)(=O)Nc1ccc(-c2cn3cccnc3n2)cc1	CHX counter 21, Shiga toxin inh 43
COc1ccccc1N1CCN(C(=O)c2nn(C)c3c2CS(=O)(=O)c2ccccc2-3)CC1	Pf growth 96h inconclusive, Sm TGR block 8.9µM!
CCc1ccc(/C=C/C(=O)c2c(C)cc(C)[nH]c2=O)cc1	Sm TGR block inconclusive, Pf growth 48h 9.28µM
Cc1ccc(-c2nc(C3CCN(S(=O)(=O)c4ccc(C(C)(C)C)cc4)CC3)no2)cc1	Pf growth 96h 2.9µM (no result: Pf growth 48h)
CCc1nn(-c2ccccc2)c(=S)c2ccccc12	none (no result: Sm TGR block)
CC(C)CNC(=O)c1cccc(NC(=O)C(C)C)c1	Pf growth 96h inconclusive (no result: NS1 function inh)
c1cncc(C(c2nnnn2C2CCCCC2)N2CCN3CCCC3C2)c1 (centres undefined)	none
O=C(NC(=S)NC1CCCc2ccccc21)c1ccc(F)cc1 (centres undefined)	Pf growth 96h inconclusive, Sm TGR block 17.8µM
COC(=O)C1CCN(C2=C(NS(=O)(=O)c3ccc(Cl)cc3)C(=O)c3ccccc3C2=O)CC1	Pf growth 96h inconclusive, Sm TGR block inconclusive, Pf growth 48h inconclusive
CCN(CC)C(=O)CSC1=N/C(=C/c2ccco2)C(=O)N1c1ccc(OC)c(Cl)c1	Pf growth 96h inconclusive, Sm TGR block inconclusive, Pf growth 48h inconclusive
CC(C)(C)n1nc2c(c1NC(=O)COc1ccc(Cl)cc1)CS(=O)(=O)C2	none (no result: NS1 function inh)
CC(=O)N1CCCc2ccc(NC(=O)c3ccc(C(F)(F)F)cc3)cc21	none (no result: Pf growth 96h, NS1 function inh, CHX counter, Pf growth 48h, Shiga toxin inh)
COc1ccc(NC(=O)C(c2ccccc2)N(C)C(=O)c2ccc(=O)[nH]c2)cc1 (centres undefined)	Pf growth 96h 1.04µM
CC(C)(C)c1ccc(C(=O)Oc2ccc3c(c2)OCC3=O)cc1	CHX counter 53.9, Shiga toxin inh 85.6 (no result: Pf growth 96h)
O=S(=O)(c1ccc(F)cc1)N1CCN(c2ccc(-c3ccccc3)nn2)CC1	none (no result: NS1 function inh)
CCC1=Nc2cc(C(=O)O)ccc2Sc2ccccc21	Pf growth 96h inconclusive
Fc1ccc(C(c2nnnn2C2CCCC2)N2CCN(Cc3ccccc3)CC2)cc1 (centres undefined)	Sm TGR block inconclusive, Pf growth 48h 9.28µM (no result: Pf growth 96h)
COc1ccccc1N1CCN(/N=C/c2cccc(O)c2)CC1	CHX counter 29, Shiga toxin inh 85
CCOC(=O)C(C)NC(=O)Cn1ncc2c(=O)oc3ccc(C)cc3c21 (centres undefined)	NS1 function inh inconclusive, Pf growth 48h inconclusive
COc1ccc(C(=O)N/C(=C/c2ccco2)C(=O)N2CCCCCC2)cc1	Sm TGR block 45µM
c1ccc(C2Nc3cccc4cccc(c34)N2)cc1	Sm TGR block 8.91µM, Pf growth 48h inconclusive
Cc1cccc(N2CCN(c3cc(C)nc4nnnn34)CC2C)c1 (centres undefined)	Pf growth 96h inconclusive, Pf growth 48h inconclusive
CN(C)c1cccc(C(=O)OCC(=O)Nc2nccs2)c1	CHX counter 30, Shiga toxin inh 101
CCC(=C(c1ccc(OC)cc1)c1ccc(OC)cc1)c1cn(CC(O)CN2CCN(C)CC2)c2ccccc12 (centres undefined)	Pf growth 48h 9.28µM (no result: Pf growth 96h)
COc1ccc(OCCOc2ccc(S(=O)(=O)N3CCCC3)cc2[N+](=O)[O-])cc1	Pf growth 96h inconclusive, Pf growth 48h inconclusive (no result: NS1 function inh, CHX counter, Shiga toxin inh)
COc1cccc(NC(=O)Nc2cccc(-c3cn4cccnc4n3)c2)c1	none (no result: Pf growth 96h, NS1 function inh, CHX counter, Pf growth 48h, Shiga toxin inh)
COc1ccc(CNCc2cn(-c3cccc(F)c3)nc2-c2ccc(C)o2)cc1	CHX counter 11, Pf growth 48h inconclusive
Cc1ccccc1CN(CC1CCC(C(=O)O)CC1)C(=S)Nc1ccccc1F (centres undefined)	none (no result: NS1 function inh)
CC(C)CNS(=O)(=O)c1ccc(CCC(=O)O)cc1	none
CC(=O)Nc1ccc(S(=O)(=O)NCC(=O)OCc2ccccc2)cc1	none
CCOC(=O)c1c(C)[nH]c(C=Nc2ccc(OC)cc2)c1O	Pf growth 96h 15µM, CHX counter 20, Shiga toxin inh 84
CCC(=O)c1ccccc1OCCCN1CCC(Cc2ccccc2)CC1	Pf growth 48h inconclusive
CN1CCN(c2nc(Nc3ccc(F)cc3)nc(Nc3ccc(F)cc3)n2)CC1	none
COc1cc(OC)c(NS(=O)(=O)c2c(C(=O)N3CCCCC3)c(C)n(C)c2C)cc1Cl	none
Fc1ccccc1N1CCN(C(c2cccs2)c2nnnn2CCc2ccccc2)CC1 (centres undefined)	Pf growth 96h inconclusive, Pf growth 48h 8.3µM
N#CC1=C2SCN(c3ccccc3)CN2C(=O)CC1c1cccs1 (centres undefined)	Sm TGR block inconclusive, Pf growth 48h inconclusive
O=C(NCc1ccco1)c1ccc2nc3sc4c(c3c(=O)n2c1)CCCC4	Pf growth 96h 1.9µM, Sm TGR block 11µM, CHX counter 60, Shiga toxin inh 99
COc1ccc(/C(N)=N/OC(=O)CCc2ccccc2)cc1	CHX counter 52, Shiga toxin inh 93
O=C(C[n+]1cccc(CNC(=O)c2ccc(OC(F)F)cc2)c1)Nc1ccc(SC(F)F)cc1	Pf growth 96h 0.17µM, Pf growth 48h 1.7µM
CN1c2ccccc2C2(C)CCCC3=Cc4cc([N+](=O)[O-])cc([N+](=O)[O-])c4OC312 (centres undefined)	Pf growth 96h inconclusive, Pf growth 48h 5.86µM
CC(C)(C)OC(=O)NNC1CC(=O)N(c2ccccc2F)C1=O (centres undefined)	Pf growth 96h inconclusive, Pf growth 48h inconclusive

Screening results: PubChem BioAssay, National Center for Advancing Translational Sciences (NCATS)
